# From PubChem BioAssay (NCI)
# Compounds without any hit were thinned out: in the full panel of roughly 83,000, 20% have a hit.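 In brief: 96-well plates, 48 h treatment, single concentration, percent growth endpoint.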 Values without a mark were called inactive. Activity calls are given as the source filed them. The calls were made as follows: active = growth percent below 10; inactive = the rest.
# Assays:
# Assay in all cases: NCI-60 one-dose screen, 48 h (100 = growth as untreated, 0 = no growth, -100 = all killed)
# Settings in all cases: 10 µM unless noted
# [1] = tested on: NCI-H23 lung
# [2] = tested on: NCI-H226 lung
# [3] = tested on: NCI-H322M lung
# [4] = tested on: HOP-62 NSCLC
# [5] = tested on: NCI-H460 lung
# [6] = tested on: HOP-92 NSCLC
# [7] = tested on: NCI-H522 lung
# [8] = tested on: A549/ATCC NSCLC
# [9] = tested on: 786-0 renal
# [10] = tested on: COLO 205 colon
# [11] = tested on: DU-145 prostate
# [12] = tested on: K-562 leukemia
# [13] = tested on: MALME-3M melanoma
# [14] = tested on: MDA-MB-231 breast
# [15] = tested on: RXF 393 renal
# [16] = tested on: SF-268 CNS
# [17] = tested on: SF-539 CNS
# [18] = tested on: UACC-257 melanoma
# [19] = tested on: M14 melanoma
Compound,growth [1],growth [2],growth [3],growth [4],growth [5],growth [6],growth [7],growth [8],growth [9],growth [10],growth [11],growth [12],growth [13],growth [14],growth [15],growth [16],growth [17],growth [18],growth [19]
Clc1ccc2c(c1)-c1ccccc1C1=NCCN12,33.4%,24.7%,25.3%,45.9%,8.92% (active),58.6%,23.2%,13%,44.8%,7.28% (active),30.8%,9.07% (active),11.5%,45.6%,2.19% (active),41.1%,33.8%,14.2%,37.8%
C#CC[C@@H]1C[C@]2(C)[C@H]3CC[C@@H]4[C@H]5C(C(=C)C)CC[C@]5(C(=O)NCCCN5CCN(CCCN)CC5)CC[C@@]4(C)[C@]3(C)CC[C@H]2C(C)(C)[C@H]1OC(C)=O (stereo partly drawn),3.21% (active),87.4%,-81.2% (active),-59.7% (active),-77% (active),-78.3% (active),4.62% (active),-61.9% (active),-97.5% (active),-68.3% (active),-92% (active),-19.8% (active),67.8%,-83.3% (active),-87.4% (active),85.5%,-91.3% (active),72.1%,-80.5% (active)
Cc1ccc(N2C3c4ccccc4N(S(=O)(=O)c4ccc(C)cc4)C2c2ccccc2N3S(=O)(=O)c2ccc(C)cc2)cc1,99.9%,94.3%,106%,107%,99.5%,101%,106%,97.1%,112%,115%,104%,90.4%,97.9%,94.3%,121%,107%,95.4%,102%,110%
CCN(C(=O)Nc1cccc2ccccc12)c1ccccc1,98.3%,98.1%,102%,93.6%,115%,96.3%,100%,98.7%,106%,105%,107%,89.3%,90.6%,105%,120%,104%,93.5%,112%,106%
O=C(/C=C/c1ccccc1)C(Br)C(Br)c1ccccc1 (stereo not drawn),29.4%,-36.8% (active),100%,12.5%,89.8%,-18.9% (active),-78.3% (active),47.2%,-80.2% (active),-74.2% (active),-21.3% (active),1.4% (active),-54.3% (active),27.7%,-79.9% (active),13.9%,-33.1% (active),22.8%,17.2%
COc1ccc(/C=c2\c(=O)n(-c3ccccc3)c3nn4c(=O)c(=O)[nH]nc4n23)cc1,99.9%,92.8%,113%,102%,106%,100%,100%,110%,108%,119%,115%,122%,104%,122%,123%,104%,103%,110%,99.5%
C=CCn1c(SCC(=O)Nc2ccc(C(=O)/C=C/c3ccc(Cl)cc3)cc2)nnc1-c1ccc(Cl)cc1,82.8%,83.1%,110%,78.2%,99.5%,91%,68.4%,73.8%,93.9%,98.3%,100%,72.5%,93.2%,86.4%,99.9%,82.7%,99.2%,99%,95.5%
O=C(Nc1ccc(OS(=O)(=O)c2ccc(F)cc2)cc1)C12CC3CC(CC(C3)C1)C2,74.9%,87.6%,92.4%,54.1%,63.6%,48.1%,66%,56.2%,59.3%,54.3%,87.1%,27.5%,99.7%,59.2%,58.6%,78.4%,61%,65.3%,58.8%
N#Cc1c(N)c(C(=O)c2ccc3c(c2)OCCO3)n2c1CCCC2,42.7%,81.7%,25.3%,35.4%,15.9%,64.4%,-33.3% (active),34.5%,53%,14.9%,45.2%,0.198% (active),-8.49% (active),52.3%,31.4%,36.9%,24.2%,45.9%,19.4%
CC(C)N1CCN(c2ccncc2S(=O)(=O)N2CCN(C)CC2)CC1,96.8%,89.7%,123%,106%,102%,108%,92.7%,101%,98.6%,105%,110%,98%,113%,101%,107%,107%,99.8%,102%,99.5%
C[C@@H](C[C@H](CC1CC1)c1ccccc1)c1ccc2ccccc2c1,100%,109%,101%,104%,100%,102%,95.2%,98.2%,101%,109%,106%,104%,96.7%,106%,117%,98.5%,96.9%,106%,102%
CCc1oc2ccccc2c1C(=O)c1cc(I)c(O)c(I)c1,58.5%,74.8%,98.3%,108%,21.6%,53.2%,30%,40.3%,62%,104%,77.8%,25%,53%,54.7%,45.3%,53.1%,44%,70.7%,16.2%
CCc1ccc(Nc2cc(C)c3ccc(O)cc3n2)cc1,90.4%,76.7%,82.9%,88%,64.3%,74.4%,92.2%,85%,68.1%,-81.3% (active),94.8%,20.3%,17.5%,31.1%,52.6%,68.1%,89.1%,39.4%,45.4%
O=C(NO)c1ccc(NCc2csc3ccccc23)cc1,48.5%,64.8%,85.7%,65.3%,39.8%,71.7%,33.1%,70.3%,71.3%,50.1%,54.3%,62%,60.8%,60.9%,71.2%,68.8%,70.3%,70.2%,59.4%
COc1ccccc1/C=N\NC(=S)Nc1ccc(F)cc1,72.5%,90.9%,96%,79.8%,80.5%,71%,38.1%,68%,93.6%,91.9%,98.6%,32.3%,65%,59.8%,88.2%,91.6%,73.3%,77.2%,48.4%
COc1cc(NC(C)CCCN)c2ncccc2c1Oc1ccc(Cl)cc1 (stereo not drawn),87.4%,75%,64.5%,77.7%,83.8%,43.4%,87.9%,87.9%,67.3%,6.98% (active),74.8%,52.2%,88.1%,42.4%,79.5%,77.5%,81.2%,88.5%,74.4%

Compound,growth [1],growth [2],growth [3],growth [4],growth [5],growth [6],growth [7],growth [8],growth [9],growth [10],growth [11],growth [12],growth [13],growth [14],growth [15],growth [16],growth [17],growth [18],growth [19]
Cc1cc(-c2nnc(/C=C/c3ccc4c(c3)OCO4)o2)n[nH]1,77.7%,95.2%,66.5%,78.5%,84.3%,80.7%,15.2%,58.7%,97.2%,61.6%,83.4%,23.5%,49.4%,54.4%,85.5%,74.9%,46.3%,78.1%,46.3%
OC(c1cc(-c2ccc(C(F)(F)F)cc2)nc(-c2ccc(C(F)(F)F)cc2)c1)C1CCCCN1 (stereo not drawn),-60.2% (active),-71.2% (active),-79.5% (active),-86.9% (active),-67.7% (active),-81.9% (active),-78.7% (active),-84.4% (active),-75.4% (active),-79.6% (active),-94.9% (active),-73.6% (active),-64.7% (active),-71% (active),-86% (active),-83.9% (active),-77.3% (active),-76% (active),-80.1% (active)
COc1cc(NCCCCC(C)N)c2nccc(C)c2c1 (stereo not drawn),89.3%,93.2%,79.8%,78.3%,95.3%,46.5%,90.7%,101%,83.7%,37%,111%,80.4%,98%,62.9%,89.8%,100%,83.9%,107%,95.4%
O=C(NC1CC1)c1ccc(-c2nc3ccc4[nH]ncc4c3c3c2CCCC3)cc1,53.3%,44.7%,41.7%,28.9%,41.7%,71.2%,18.9%,26.3%,42.1%,23.6%,38.2%,24.4%,53.8%,45.7%,-9.49% (active),35.1%,31.3%,60.2%,44.7%
CCOCC(O)(c1ccc(Cl)cc1)c1ccc(Cl)cc1,95.1%,113%,93.9%,115%,107%,107%,89.4%,83.2%,104%,111%,96.1%,88.1%,103%,100%,117%,97.4%,104%,94.1%,114%
CC(COC(=O)c1ccccc1)N1CC2CCC(C1)O2 (stereo not drawn),107%,98.2%,97.8%,95.1%,104%,91.1%,104%,100%,99.8%,104%,107%,97.3%,104%,107%,106%,106%,100%,92.7%,99.3%
CCCCCCCCCCCCCC(=S)NCCCC[C@H](NC(=O)OCc1ccccc1)C(=O)Nc1ccccc1,37.2%,60.8%,95.2%,58.4%,45.5%,19.8%,27.6%,49.3%,48.8%,55.6%,52.4%,17.1%,83.6%,17.5%,69.1%,43.3%,75.3%,69.1%,37.3%
O=C(Oc1c(Cl)c(Cl)c(Cl)c(Cl)c1Cl)C1CCCN1C(=O)OCc1ccccc1 (stereo not drawn),33.5%,68.3%,39.9%,60.2%,13.2%,-0.576% (active),12.4%,17.2%,67.7%,35.9%,60.9%,17.3%,72.3%,69.1%,92.2%,42.2%,50.5%,82.1%,78.9%
C#CC[C@@H]1C[C@]2(C)[C@H]3CC=C4[C@H]5CC(C)(C)CC[C@]5(C(=O)NCCCCN)CC[C@@]4(C)[C@]3(C)CC[C@H]2C(C)(C)[C@H]1OC(C)=O,78.9%,90.3%,36%,92.2%,-27.6% (active),2.98% (active),70.1%,27.8%,6.69% (active),-49.7% (active),-47.9% (active),-30% (active),85%,-58.6% (active),-43.3% (active),89.4%,86.9%,111%,2.23% (active)
C=C(CN1CC=CCC1)[C@@H]1CC[C@]2(C(=O)OC)CC[C@]3(C)[C@H](CC[C@@H]4[C@@]5(C)CC[C@H](OC(C)=O)C(C)(C)[C@@H]5CC[C@]43C)[C@@H]12,95.5%,95.1%,104%,106%,97.8%,71.2%,84%,100%,109%,77.6%,107%,57.9%,92.9%,99.2%,101%,92.5%,93.3%,91.9%,86.1%
COc1cc(NC(C)CCCN)c2ncccc2c1Sc1ccc(Cl)cc1 (stereo not drawn),86%,76.1%,77%,67.7%,10.1%,15.2%,75.4%,59.1%,63.7%,-77.4% (active),76.3%,-33.2% (active),82.4%,36%,57.9%,70.5%,75.9%,65.1%,27.5%
Cc1ccc(N=CNN=C(N)N)cc1,106%,92%,111%,102%,120%,109%,95.4%,100%,115%,113%,113%,87.8%,114%,118%,110%,105%,94.8%,97.4%,103%
CCc1ccc(Nc2ncnc3c2cnn3-c2cccc(Br)c2)cc1,96.1%,85.7%,105%,84%,102%,91.8%,89.1%,97.2%,106%,104%,104%,106%,99%,103%,100%,98%,102%,88.6%,98.6%
O=C(c1ccccc1)N(CCCCl)C(=O)N(CCCCl)C(=O)c1ccccc1,83.1%,94.9%,92.9%,86.7%,108%,70.1%,88.1%,87.7%,94.6%,102%,102%,91.1%,91.8%,85.7%,111%,100%,97.2%,100%,96.4%
C=CCn1c(C)nc2cc(Nc3nc(Nc4ccc5nc(C)n(CC=C)c5c4)nc4ccccc34)ccc21,94.2%,99.8%,109%,101%,117%,79.8%,99.1%,96.3%,113%,108%,115%,102%,94.5%,90%,124%,113%,98.6%,102%,109%
CC(C)CC(NC(=O)C(CCCN=C(N)N)NC(=O)OCc1ccccc1)C(=O)NC(CNC(=O)/C=C/c1ccccc1)C(C)C (stereo not drawn),109%,100%,104%,107%,108%,89.2%,98.7%,108%,101%,117%,107%,92.3%,107%,109%,107%,107%,96.4%,107%,106%
